From PubChem
GLP1R ag: qHTS of GLP-1 Receptor Agonists. HEK293 GLP-1R CRE-luciferase, luminescence, 4-6 h; cells express a hypersensitive GLP-1R form. Potency, µM (series often up to 45.6 µM), inactives show at the top dose activation, usual class: activators. 380,000 tested, 0.007% active; note: % of control where 0% means no effect
GLP-1R inv ag: qHTS of GLP-1 Receptor Inverse Agonists (Inhibition Mode); Glucagon-like peptide 1 receptor (Homo sapiens), P43220; HEK293 GLP-1R CRE-luciferase, luminescence, 24 h; GLP-1R form is constitutively active; Potency, µM (doses to about 38.3 µM), without a hit: top-dose activity change, negative = inhibition, usual class: inhibitors; 410,000 tested, 1.6% active; note: % is set by controls: 0 for no effect and ±100 for the full control effect; nearly all actives have a fitted effect of over 55% in size
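GLP-1R inverse agonism mode: basal reporter luminescence in engineered HEK293 cells measured after one day of compound exposure at 37 deg C, with a 12 min room-temperature detection step.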
HEK293 tox: qHTS of GLP-1 Receptor Inverse Agonists: Cytotox Screen; Potency, µM (top dose mostly 38.3 µM), inactives show top-dose activity change, negative = inhibition, actives largely listed as inhibitors; HEK293 cAMP-luciferase reporter cells, luminescence, 24 h; 410,000 tested, 0.13% active; AID 624418, 2012;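 note: loss of luciferase light is scored as toxicity; % is set by controls: 0 for no effect and ±100 for the full control effect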
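Here, cytotoxicity is scored as loss of luminescence. The MLSMR collection was tested on cells seeded in medium containing 10% Nu serum, with a 24 hr compound exposure preceded by 12 hours of culture.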
RORg inh: qHTS for inhibitors of ROR gamma transcriptional activity | Nuclear receptor ROR-gamma (Mus musculus), P51450 | Drosophila S2 Gal4-RORgamma UAS-luciferase reporter, 20 h | Potency, µM (titrated, usually from 53.6 µM), inactives show at the highest dose activity change, negative = inhibition, usual class: inhibitors | 310,000 tested, 5.4% active | AID 2551, 2010; note: % is set by controls: 0 for no effect and ±100 for the full control effect; nearly all actives have a fitted effect of over 60% in size
Target sequence (P51450 whole entry, looked up, the tested form may be a part): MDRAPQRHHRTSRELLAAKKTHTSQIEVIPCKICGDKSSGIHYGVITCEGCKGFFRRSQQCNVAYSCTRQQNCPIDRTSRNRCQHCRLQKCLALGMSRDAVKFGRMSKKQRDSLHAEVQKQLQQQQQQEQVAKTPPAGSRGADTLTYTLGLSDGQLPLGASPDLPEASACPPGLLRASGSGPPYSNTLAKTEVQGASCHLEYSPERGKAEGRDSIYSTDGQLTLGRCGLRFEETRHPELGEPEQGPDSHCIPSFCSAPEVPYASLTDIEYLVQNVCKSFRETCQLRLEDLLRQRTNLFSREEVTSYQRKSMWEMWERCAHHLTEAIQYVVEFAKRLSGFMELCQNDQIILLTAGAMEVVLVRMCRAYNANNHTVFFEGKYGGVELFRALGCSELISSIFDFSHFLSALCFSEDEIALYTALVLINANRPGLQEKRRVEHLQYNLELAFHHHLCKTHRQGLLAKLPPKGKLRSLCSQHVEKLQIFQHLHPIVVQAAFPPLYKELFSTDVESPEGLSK
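Stable Schneider cell line, Gal4 DNA-binding domain fused to ROR gamma, UAS-luciferase. Cmpd 1 hr RT → CuSO4 700 uM final → 20 hr RT → luciferase reagent 10 min → luminescence.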
Gal4-VP16 FLuc: VP16 counterscreen qHTS for inhibitors of ROR gamma transcriptional activity; Drosophila S2 Gal4-VP16 UAS-luciferase, luminescence, 20 h; Potency, µM (highest dose often 53.6 µM), for inactives: at the highest dose activity, negative = inhibition, actives largely listed as inhibitors; 310,000 tested, 3.5% active; AID 2546, 2010;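 note: Gal4-VP16 expression switched on by copper sulfate through the metallothionein promoter; % is set by controls: 0 for no effect and ±100 for the full control effect; nearly all actives have a fitted effect of over 50% in size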
Numbers without * were called inactive; ? = inconclusive; . = no result given; [ ] = remark or other dose. Rows were chosen to be rich in hits. Some 5.9% of all compounds tested hit in one or more screens of this group. Calls come from the whole dose curve; as a rule, active = well fitted curve in the direction sought with a large enough effect; inconclusive = small, poorly fitted or top-dose-only effect, or another doubt; inactive = no such curve, though single readings can be large; an effect the other way counts as inactive or inconclusive. Potency is the fitted concentration of half-maximal effect.

SMILES	GLP1R ag	GLP-1R inv ag	HEK293 tox	RORg inh	Gal4-VP16 FLuc
Cc1cc(C)cc(NC(=O)CCNS(=O)(=O)c2cc(Br)cnc2N)c1	2%	7.9µM*	-12%	-1%	4%
C/C(=N\NC(=S)Nc1cc(S(=O)(=O)N2CCOCC2)ccc1Cl)c1ccccc1F	3%	?	5%	1.1µM*	6.3µM*
CCOc1cc(NC(=S)Nc2ccc(Cl)cc2)c(OCC)cc1NC(C)=O	4%	10%	?	11µM*	?
O=C(O)COc1ccccc1/C=N/NC(=O)CSc1nnc(SCc2cccc3ccccc23)s1	-2%	?	3%	22%	-2%
Cc1cccc(Cn2cc(C(=O)Nc3cc(F)ccc3F)ccc2=O)c1	-3%	-23%	-3%	.	.
CCOc1cc(NC(=O)CCl)c(OCC)cc1NC(=O)CCl	7%	?	?	13µM*	20µM*
CS(=O)(=O)c1ccc(S(=O)CC(=O)Oc2ccc(Cl)cc2)c([N+](=O)[O-])c1 (centres undefined)	0%	?	-31%	4µM*	-25%
COc1ccc(-c2cn(-c3ccc(C)c(Cl)c3)c(=S)[nH]2)cc1OC	10%	9%	-1%	?	10µM*
Cc1cccc(Cl)c1NC(=S)NN	0%	-25%	-13%	5µM*	?
CCN(C(=O)Cn1ncc2c1-c1cc(C)ccc1OC2)c1cc(Cl)ccc1OC	.	?	-17%	.	.
CC1CC=CC2C1C(=O)N(Cc1ccccc1)C2c1cccc([N+](=O)[O-])c1 (centres undefined)	.	.	.	?	-3%
S=C(NCCC1=CCCCC1)Nc1ccc(Cl)cc1	11%	-26%	?	3.5µM*	?
O=C(COc1ccccc1[N+](=O)[O-])N(Cc1ccco1)c1ccccn1	.	17%	5%	.	.
CCCCOc1ccc(C(=O)C(CN2CCOCC2)c2ccccc2)cc1 (centres undefined)	-9%	?	?	?	?
COc1ccc(CCNc2cc(N3CCN(C(=O)c4ccccc4F)CC3)ccc2[N+](=O)[O-])cc1OC	-1%	1%	-7%	42%	10µM*
S=C1NC(c2ccccc2)=NCN1c1ccc(Cl)cc1	4%	-26%	-8%	11µM*	?
O=C(c1ccccc1Cl)N1CCN(CCc2ccccn2)CC1	.	-11%	9%	.	.
COC(=O)[C@@H]1C[C@@]1(C)[C@@H](NC(=O)OCc1ccccc1)c1ccccc1	.	.	.	?	5%
CCN1C(=C(C#N)C#N)C=Cc2cc(C)ccc21	13%	35%	-12%	0%	-3%
CCC1=C2CC[C@H]3C(=O)N(CC)C(=O)[C@H]3[C@H]2[C@@]2(C)C(=O)N(CC(=O)OC)C(=O)N2C1=O	.	.	.	-5%	4%
COC(=O)CCCn1c(C)cc(C(=O)CCl)c1C	7%	1%[0.307 µM]	-2%[0.307 µM]	8.9µM*	-80%
CCN(CC)C(=O)c1ccc2c(=O)n(CCOC)c(=S)[nH]c2c1	-10%	6%	-1%	-11%	-10%
CC(C)NC(=S)N/N=C/c1ccc(C(C)(C)C)cc1	0%	?	?	0.5µM*	2.2µM*
CCN(CCCNC(=O)CSc1cc(=O)n(CC)c2ccccc12)c1ccccc1	.	?	-3%	.	.
C=CCN1/C(=C(\C#N)C2=NS(=O)(=O)c3ccccc32)N(C)c2ccccc21	29%	0%	1%	11µM*	?
SMILES	GLP1R ag	GLP-1R inv ag	HEK293 tox	RORg inh	Gal4-VP16 FLuc
O=C(Nc1nc2ccccc2[nH]1)c1cc(F)cc(F)c1	11%	1%	-12%	-24%	?
CCC(=O)Nc1ccccc1-c1nc2ccccc2n(CC(=O)c2ccc(Cl)cc2)c1=O	.	16%	-7%	.	.
COc1ccc(NC(=O)c2oc3ccccc3c2NC(=O)Cc2ccc(F)cc2)c(OC)c1	-2%	4%	-1%	.	.
O=[N+]([O-])c1ccc(/C=N/Nc2nc(N3CCCCC3)nc(N3CCCCC3)n2)o1	-1%	?	-3%	-28%	1%
C=CCNC(=S)NCCCCC1NC(=S)N(CC=C)C1=O (centres undefined)	3%	-20%	15%	?	4%
Cn1c(C(O)c2ccc(Cl)cc2)nc(Cl)c1Cl (centres undefined)	-17%	11µM*	3%	13%	1%
CCOC(=O)c1ccc(NC(=S)NN)cc1	3%	-4%	-1%	10µM*	?
N[C@H](Cc1cc(I)c(Oc2ccc(O)c(I)c2)c(I)c1)C(=O)O	.	.	.	-18%[16.9 µM]	-2%[17 µM]
COc1cccc2c1C(CO)N1C(C#N)C3CC(C(=O)O)C(C1C2)N3C (centres undefined)	-27%	?	-21%	7.1µM*	10µM*
O=C(CN1C(=O)COc2ccc(S(=O)(=O)N3CCCCC3)cc21)NCc1ccc(Cl)cc1	-3%	10µM*	-14%	34%	0%
O=[N+]([O-])c1c(Nc2ccccn2)cc(Cl)c2nonc12	-10%	?	?	13µM*	8.9µM*
COc1cc2ncnc(Nc3cccc(Br)c3)c2cc1OC	.	.	.	?	-6%
Cc1ccc(S(=O)(=O)Nc2c(Cl)c(Cl)c(O)c3ccccc23)cc1	.	.	.	18µM*	?
O=c1[nH]c2ccccc2nc1-c1ccc(Cl)cc1	7%	1%	-7%	?	9%
COC(=O)c1ccc(/C=N/NC(=S)NCCN2CCOCC2)cc1	4%	17%	2%	?	?
O=C(Cc1ccc(Cl)c(Cl)c1)NNC(=S)NCC1CCCO1 (centres undefined)	2%	-18%	-21%	?	-14%
Cc1ccc(-c2cc(C(F)(F)F)n3nc(C(=O)Nc4sc5c(c4C#N)CCC(C)C5)cc3n2)cc1 (centres undefined)	.	-1%	-14%	.	.
COc1ccc2c(c1)cc1c(=O)n(CC(=O)NCCCc3ccccc3)nc(C)n12	.	1%	-6%	.	.
CCC1(c2ccc(O)cc2)NC(=O)NC1=O (centres undefined)	.	.	.	1%	-6%
c1ccc(-c2nnc3sc(-c4csc5c4CCCC5)nn23)cc1	19%	-7%	-5%	6.3µM*	?
C[C@H](NC(=O)c1nc[nH]c1C(=O)N1CCN(C(=O)OC(C)(C)C)CC1)C(=O)OC(C)(C)C	5%	11%	6%	.	.
COc1cc(C(=O)Nc2nc(C)c(Cc3ccc4c(c3)OCO4)s2)cc(OC)c1OC	6%	?	-11%	7.9µM*	?
COc1ccccc1N(C)S(=O)(=O)c1ccc(Cl)c(C(=O)OCc2c(C)noc2C)c1	17%	10µM*	3%	-16%	-9%[10 µM]
COc1ccc(OC)c(/C=N/NC(=O)c2cc(-c3ccc(C)o3)nc3ccccc23)c1	11%	31%	39%	?	?
N#Cc1c(N)[nH]c(=S)c(C#N)c1-c1ccccc1	3%	0%	-4%	10µM*	?
